# Measured values published in PubChem BioAssay.
# Unmarked numbers belong to inactive results. A call without a number means that no potency is given here. For some assays here: Potency and affinity values are given separately. Activity calls are given as the source filed them. Unless noted, no rule for the calls is given here.
# Columns and labels:
# [1] = antimalarial activity against Dd2 strain (AID 2302;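 active = growth inhibition above 50% at the single 2 µM test dose, taken to imply half-maximal potency below 2 µM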); details: P. falciparum Dd2 in RBCs, LDH growth readout, 72 h; at 2 µM; active compounds read high
# [2] = human hepatoma cell viability loss – ATP luminescence, cytotoxicity control for P. falciparum antimalarial project, primary screen (AID 2303;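 active = inhibition above 50%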); details: HepG2 viability, 24-48 h, at 10 µM, active compounds read high
# [3] = biological target: L-lactate dehydrogenase (Plasmodium falciparum (isolate CDC / Honduras)) (UniProt Q27743); experiment: PfLDH activity inhibition – cell lysate, 3D7 strain, counter-screen for P. falciparum growth inhibition project (AID 2304); details: P. falciparum 3D7 crude extract, LDH APAD/NBT absorbance; at 2 µM; active compounds read high
# L-lactate dehydrogenase (Plasmodium falciparum (isolate CDC / Honduras)), sequence (Q27743 whole entry, looked up): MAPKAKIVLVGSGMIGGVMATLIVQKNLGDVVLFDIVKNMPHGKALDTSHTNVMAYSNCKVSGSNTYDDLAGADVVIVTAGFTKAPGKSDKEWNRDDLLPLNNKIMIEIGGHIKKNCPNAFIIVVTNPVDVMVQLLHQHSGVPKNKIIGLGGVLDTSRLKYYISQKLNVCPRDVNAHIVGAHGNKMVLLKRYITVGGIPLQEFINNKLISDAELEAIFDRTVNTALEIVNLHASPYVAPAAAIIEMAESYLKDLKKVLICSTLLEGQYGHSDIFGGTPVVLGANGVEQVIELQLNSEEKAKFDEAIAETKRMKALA
# [4] = inhibition of 3D7 malaria parasite growth – strain 3D7 (AID 2306); details: P. falciparum 3D7 erythrocytic growth, LDH absorbance, 72 h; at 2 µM; active compounds read high
# [5] = biological target: Calcium-dependent protein kinase 1 (Plasmodium falciparum (isolate 3D7)) (UniProt P62344); experiment: PfCDPK1 kinase inhibitors, biochemical, TCAMS library (AID 1159585; cut-off not given, nearly all actives have IC50 up to about 0.98 µM;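 also: inhibitors leave more ATP so luminescence rises with inhibition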); details: recombinant PfCDPK1, Kinase-Glo ATP depletion luminescence
# Calcium-dependent protein kinase 1 (Plasmodium falciparum (isolate 3D7)), sequence (P62344 whole entry, looked up): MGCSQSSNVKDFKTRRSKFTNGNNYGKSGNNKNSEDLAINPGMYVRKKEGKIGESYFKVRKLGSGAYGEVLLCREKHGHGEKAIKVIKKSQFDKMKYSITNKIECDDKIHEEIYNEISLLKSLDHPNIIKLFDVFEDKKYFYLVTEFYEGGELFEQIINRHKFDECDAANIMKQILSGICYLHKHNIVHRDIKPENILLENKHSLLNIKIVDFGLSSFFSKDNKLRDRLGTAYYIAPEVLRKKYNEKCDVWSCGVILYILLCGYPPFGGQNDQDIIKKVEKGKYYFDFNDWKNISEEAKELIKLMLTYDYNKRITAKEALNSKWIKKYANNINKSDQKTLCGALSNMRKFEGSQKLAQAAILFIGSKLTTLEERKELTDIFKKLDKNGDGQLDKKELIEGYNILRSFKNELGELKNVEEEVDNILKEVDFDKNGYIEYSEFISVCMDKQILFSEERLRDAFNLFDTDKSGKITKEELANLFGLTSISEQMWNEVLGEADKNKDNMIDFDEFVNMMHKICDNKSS
# [6] = biological target: Plasmodium falciparum protein kinase 6 (PK6, PF3D7_1337100) (UniProt Q8IDW1); experiment: PfPK6 kinase inhibitors, biochemical, TCAMS library (AID 1159586); details: recombinant PfPK6, Kinase-Glo ATP depletion luminescence
# Plasmodium falciparum protein kinase 6 (PK6, PF3D7_1337100), sequence (Q8IDW1 1-305): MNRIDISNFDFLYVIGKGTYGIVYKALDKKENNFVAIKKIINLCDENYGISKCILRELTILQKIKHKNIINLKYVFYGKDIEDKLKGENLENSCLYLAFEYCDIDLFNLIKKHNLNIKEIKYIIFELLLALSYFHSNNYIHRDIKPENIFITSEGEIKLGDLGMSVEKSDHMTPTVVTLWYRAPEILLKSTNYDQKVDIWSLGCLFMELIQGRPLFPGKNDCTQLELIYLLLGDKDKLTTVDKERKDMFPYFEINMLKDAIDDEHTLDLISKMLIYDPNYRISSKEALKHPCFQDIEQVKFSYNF
# [7] = biological target: Protein kinase 7 (PK7), Plasmodium falciparum 3D7 (PF3D7_0213400) (UniProt Q7YTF7); experiment: inhibition of Plasmodium PK7 catalytic activity – biochemical, TCAMS antimalarial set, Kinase-Glo luminescence (AID 1159587); details: recombinant PfPK7, Kinase-Glo ATP depletion luminescence
# Protein kinase 7 (PK7), Plasmodium falciparum 3D7 (PF3D7_0213400), sequence (Q7YTF7 1-343): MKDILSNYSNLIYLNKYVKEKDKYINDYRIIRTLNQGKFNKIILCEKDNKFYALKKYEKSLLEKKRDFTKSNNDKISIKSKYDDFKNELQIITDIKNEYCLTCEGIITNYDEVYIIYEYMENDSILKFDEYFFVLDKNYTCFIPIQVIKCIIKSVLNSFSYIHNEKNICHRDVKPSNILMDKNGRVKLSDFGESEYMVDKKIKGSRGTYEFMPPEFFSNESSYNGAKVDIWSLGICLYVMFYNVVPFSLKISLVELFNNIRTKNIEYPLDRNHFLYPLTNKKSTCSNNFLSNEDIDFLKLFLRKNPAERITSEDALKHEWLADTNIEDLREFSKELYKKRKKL
# [8] = biological target: Calcium-dependent protein kinase 4 (Plasmodium falciparum (isolate 3D7)) (UniProt Q8IBS5); experiment: PfCDPK4 kinase inhibitors, biochemical, TCAMS library (AID 1159588; cut-off not given, nearly all actives have IC50 up to about 0.91 µM); details: recombinant PfCDPK4, Kinase-Glo ATP depletion luminescence
# Calcium-dependent protein kinase 4 (Plasmodium falciparum (isolate 3D7)), sequence (Q8IBS5 whole entry, looked up): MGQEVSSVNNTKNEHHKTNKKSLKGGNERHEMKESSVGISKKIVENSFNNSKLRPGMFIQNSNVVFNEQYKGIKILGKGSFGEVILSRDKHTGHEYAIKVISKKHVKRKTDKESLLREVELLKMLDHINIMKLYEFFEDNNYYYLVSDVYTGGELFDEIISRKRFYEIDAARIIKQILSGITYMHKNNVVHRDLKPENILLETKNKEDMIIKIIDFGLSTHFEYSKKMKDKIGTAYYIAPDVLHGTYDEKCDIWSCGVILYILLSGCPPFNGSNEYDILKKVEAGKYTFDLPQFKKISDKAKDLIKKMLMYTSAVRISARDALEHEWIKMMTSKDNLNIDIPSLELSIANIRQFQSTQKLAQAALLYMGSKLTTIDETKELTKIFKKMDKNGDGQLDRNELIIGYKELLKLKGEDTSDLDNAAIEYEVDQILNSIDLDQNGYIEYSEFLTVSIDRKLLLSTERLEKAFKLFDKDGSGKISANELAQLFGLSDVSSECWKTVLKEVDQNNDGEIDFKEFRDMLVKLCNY
SMILES,growth inhibition [1],inhibition [2],inhibition [3] [%],growth inhibition [4],outcome [5],outcome [6],outcome [7],outcome [8]
COc1cc(NCC(O)CNc2cc(Cl)nc3ccccc23)nc2ccccc12 (stereo not given),99% (active),17%,-2,99% (active),inactive,inactive,inactive,inactive
CCCc1cccc(OC)c1OCCCON1C(N)=NC(N)=NC1(C)C,97% (active),65% (active),5,94% (active),inactive,inactive,inactive,inactive
Cc1cc(C)cc(-n2c(C)cc(C=C3SC(=Nc4ccc(Cl)cc4)NC3=O)c2C)c1,97% (active),12%,-7,97% (active),inactive,inactive,inactive,inactive
CN1CCN(CCCN(C(=O)Nc2cc(C(F)(F)F)cc(C(F)(F)F)c2)c2ccccc2Cc2ccccc2)CC1,92% (active),35%,0,89% (active),inactive,inactive,inactive,inactive
Oc1ccc2nc(NCCCc3ccccc3)nc(NCCc3ccccc3)c2c1,88% (active),31%,-3,99% (active),inactive,inactive,inactive,inactive
CCc1ccc(NC(=O)c2ccc(CN3CCCN(CCC(C)C)CC3)cc2)cc1,25%,48%,-7,96% (active),inactive,inactive,inactive,inactive
CCN(CCO)CCc1cccc(Nc2nccc(-c3c(-c4ccc(NC(=O)C(C)(C)C)cc4)nn4ccccc34)n2)c1,96% (active),62% (active),4,101% (active),inactive,inactive,inactive,inactive
CCc1cn2c3c(cc(C(=O)N[C@@H](Cc4cccc(Cl)c4)[C@H](O)CNC4CCOCC4)cc13)N(C)S(=O)(=O)CC2,98% (active),2%,-1,98% (active),inactive,inactive,inactive,inactive
COc1ccc2nccc([C@@H](O)CN3CCC(NCc4cc5cccc(O)c5[nH]4)CC3)c2c1,35%,-10%,-6,101% (active),inactive,inactive,inactive,inactive
NC(=O)c1cccc(-n2ccc3cc(CNC4Cc5ccccc5C4)ccc32)c1,7%,17%,-1,88% (active),inactive,inactive,inactive,inactive
N#Cc1ccc2c(c1)CCN(CCC1CCC(NC(=O)c3ccc(-c4ccccc4)s3)CC1)CC2 (stereo not given),36%,6%,0,99% (active),inactive,inactive,inactive,inactive
O=S(=O)(NCCN1CCCC1)c1cccc(-c2ccc(CNCc3ccsc3)cc2)c1,31%,33%,6,101% (active),inactive,inactive,inactive,inactive
Cc1[nH]c(CNCCCNc2cc(=O)c3ccccc3[nH]2)c(Br)c1Br,47%,-3%,4,91% (active),inactive,inactive,inactive,inactive
CCCc1cc(N2CCC(N3CCCC3)CC2)nc(Nc2ccc(OC)cc2)n1,14%,15%,6,94% (active),inactive,inactive,inactive,inactive
O=C(NCc1ccc(Cl)c(Cl)c1)c1ccc(-c2nc3ccc(F)cc3[nH]2)cc1,9%,0%,1,93% (active),inactive,inactive,inactive,inactive
COc1ccc(CN(C)CCCOc2ccc(NC(=O)c3cccc4c(=O)c5cccc(C)c5[nH]c34)cc2)cc1OC,62% (active),3%,1,96% (active),inactive,inactive,inactive,inactive
COc1cc(Nc2nccc(NCC(O)c3ccc(C(F)(F)F)cc3)n2)cc(OC)c1OC (stereo not given),14%,45%,-2,91% (active),inactive,inactive,inactive,inactive
Cc1nc2nc(N)nc(N)c2c(C)c1Cc1cccc(C(N)=O)c1,-1%,59% (active),5,91% (active),inactive,inactive,inactive,inactive
COc1cc(-c2cc(-c3ccc(S(C)(=O)=O)cc3)cnc2N)ccc1O,97% (active),37%,-2,97% (active),inactive,inactive,inactive,inactive
CCN(CC)CCN(Cc1ccc(-c2ccc(C(F)(F)F)cc2)cc1)C(=O)Cn1c(CCc2c(F)cc(F)cc2F)nc(=O)c2ccccc21,26%,39%,3,89% (active),inactive,inactive,inactive,inactive

SMILES,growth inhibition [1],inhibition [2],inhibition [3] [%],growth inhibition [4],outcome [5],outcome [6],outcome [7],outcome [8]
CCCCN1CCN(c2cc(NS(=O)(=O)c3ccc(C(=O)Nc4ccc(C(F)(F)F)cc4)cc3)ccc2OC)CC1,20%,17%,-3,99% (active),inactive,inactive,inactive,inactive
COc1cc(CC2c3cc(O)c(Cl)cc3CCN2C)c(OC)cc1C (stereo not given),88% (active),10%,0,99% (active),inactive,inactive,inactive,inactive
Cc1nnsc1C(=O)Nc1cccc(-c2cccc(-c3nc4ccc(F)cc4[nH]3)c2)c1,45%,35%,3,100% (active),inactive,inactive,inactive,inactive
FC(F)(F)c1ccc2nc(-c3cccc(-c4cccc(CNCCN5CCNCC5)c4)c3)[nH]c2c1,18%,29%,4,92% (active),inactive,inactive,inactive,inactive
CCC(CO)NCC(O)Cn1c2ccc(Cl)cc2c2cc(Cl)ccc21 (stereo not given),88% (active),11%,-2,96% (active),inactive,inactive,inactive,inactive
O=C(/C=C/c1ccc(Cl)c(Cl)c1)NCCCCCCN1CCCN(C(=O)Nc2ccc(Cl)c(Cl)c2)CC1,8%,25%,-1,100% (active),inactive,inactive,inactive,inactive
CN(C)CCCOc1ccc(CN2CC[C@H](NC(=O)c3ccc(Cl)c(Cl)c3)C2)cc1Br,34%,11%,-2,101% (active),inactive,inactive,inactive,inactive
CN(C)CCOc1cc(NC(=O)Nc2ccc(-c3ccccc3)cc2)ccc1I,45%,9%,-3,101% (active),inactive,inactive,inactive,inactive
CN(C)CCOc1ccc(-n2c(-c3nonc3N)nc3cncc(-c4ccc(F)cc4)c32)cc1,7%,10%,5,97% (active),inactive,inactive,inactive,inactive
CCC(NC(=O)c1ccccc1NC(=O)c1ccc(C)cc1)C(=O)OC (stereo not given),86% (active),-4%,3,95% (active),inactive,inactive,inactive,inactive
CN1CCN(CCCCCCNc2c3ccccc3nc3ccccc23)CC1,-4%,35%,-3,101% (active),inactive,inactive,inactive,inactive
O=c1cc(NCCCNCc2cc3ccccc3s2)[nH]c2ccccc12,-3%,3%,-1,89% (active),inactive,inactive,inactive,inactive
Cc1cccc(-n2c(=O)c3c4c(sc3n3c(SCCC(C)C)nnc23)CCCC4)c1,8%,-2%,-4,90% (active),inactive,inactive,inactive,inactive
O=C(Nc1cccc(-c2csc(-c3nc4ccccc4[nH]3)c2)c1)c1ccoc1,67% (active),36%,1,96% (active),inactive,inactive,inactive,inactive
Cc1cccc2[nH]c(-c3ccc(-c4cccc(NC(=O)COc5ccccc5C(N)=O)c4)s3)nc12,19%,80% (active),-6,99% (active),inactive,inactive,inactive,inactive
O=C(Nc1ccc(-c2nc3ccccc3[nH]2)cc1)c1ccc([N+](=O)[O-])s1,77% (active),83% (active),-6,101% (active),inactive,inactive,inactive,inactive
Cc1nnc(N2C(=N)SC(=Cc3ccc(-c4ccc(OC(F)(F)F)cc4)o3)C2=O)s1,58% (active),37%,-7,85% (active),inactive,inactive,inactive,inactive
CCc1ccccc1NC(=O)CN1CCN(c2ncnc3scc(-c4ccc(F)cc4)c23)CC1,62% (active),6%,-2,83% (active),inactive,inactive,inactive,inactive
COc1cc(CNc2ccc(N3CCCC3)cc2)cc(Cl)c1OC,94% (active),41%,1,100% (active),inactive,inactive,inactive,inactive
OCc1ccc2nc3c(cc2c1)-c1cccc2cccc-3c12,-1%,16%,4,96% (active),inactive,inactive,inactive,inactive
